Assay results: the supplement of paper PMC12494721
Counter-ions that a name gives are not always drawn.

Test system: Escherichia coli IAI1
Experiment: fold change of Cadaverine concentration vs plate DMSO controls (fold change (ratio)); higher = more amine produced, active = hit call of the paper (significant change in both replicates, either direction)
Conditions: incubation time: 27 h, anaerobic, 37 °C;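 for the amine columns active = adjusted P below 0.05 in both replicates with a change the same way and a mean fold change under 0.8 or over 1.25; inactive = the rest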
Procedure, shortened: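 In 80 µL wells, cultures of four gut bacterial strains in mGAM started at OD 0.1 before a 1:1 dilution and grew anaerobically at 37 °C for 27 h. Compounds were added to 20 µM final, except sweeteners at 50 µM final. After extraction of whole cultures with cold acetonitrile/methanol plus 0.1% formic acid and centrifugation, amines were measured by LC–triple-quadrupole MS in dynamic MRM mode against external calibration curves, with within-batch drift correction. Values give fold change over DMSO controls on the same plate, averaged across 2 biological replicates.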

Fold change of Cadaverine concentration, active:
CN(C/C=C/c1ccccc1)Cc1cccc2ccccc12 [Naftifine hydrochloride] (20 µM) 1.34

Fold change of Cadaverine concentration, inactive:
Clc1ccc(CSC(Cn2ccnc2)c2ccc(Cl)cc2Cl)cc1 (stereo not given) [Sulconazole nitrate] (20 µM) 0.499
NC(=O)c1ncn([C@@H]2O[C@H](CO)[C@@H](O)[C@H]2O)n1 [Ribavirin] (20 µM) 1.09
CC(C)NCC(O)c1cc(O)cc(O)c1 (stereo not given) [Metaproterenol sulfate] (20 µM) 0.974
Cc1ccccc1C(=O)Nc1ccc(C(=O)N2CCCC(O)c3cc(Cl)ccc32)c(C)c1 (stereo not given) [Tolvaptan] (20 µM) 0.995
CC(C)(C)NC(=O)[C@H]1CC[C@H]2[C@@H]3CC[C@H]4NC(=O)C=C[C@]4(C)[C@H]3CC[C@]12C [Finasteride] (20 µM) 0.913
O=c1n(CCCN2CCN(c3cccc(Cl)c3)CC2)nc2ccccn12 [Trazodone hydrochloride] (20 µM) 0.982
NNc1nncc2ccccc12 [Hydralazine hydrochloride] (20 µM) 0.997
N=c1nc(N2CCCCC2)cc(N)n1O [Minoxidil] (20 µM) 0.995
C=CC[C@@H]1/C=C(\C)C[C@H](C)C[C@H](OC)[C@H]2O[C@@](O)(C(=O)C(=O)N3CCCC[C@H]3C(=O)O[C@H](/C(C)=C/[C@@H]3CC[C@@H](O)[C@H](OC)C3)[C@H](C)[C@@H](O)CC1=O)[C@H](C)C[C@@H]2OC [Tacrolimus Monohydrate] (20 µM) 1.01
